Assay outcomes as filed in PubChem.
RPL19A-GFP yeast = alters RPL19A-GFP fluorescence in TOR pathway yeast screen | S. cerevisiae RPL19A-GFP strain, flow cytometry, 3 h; hits give low values | percent response vs DMSO, % at 10 µM | 330,000 tested, 0.3% active | AID 2025;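 active = percent response vs DMSO below 50%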;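 note: median channel GFP fluorescence of the barcoded RPL19A-GFP strain; ratio of sample median GFP to plate DMSO average so 100% = DMSO; lower means less RPL19A-GFP as with rapamycin TOR inhibition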
MEP2-GFP yeast = modulators of TOR pathway MEP2-GFP in S. cerevisiae | S. cerevisiae MEP2-GFP strain, flow cytometry GFP, 3 h; 100% = DMSO control level | GFP response vs DMSO, % at 10 µM | 330,000 tested, 0.51% active | AID 2016;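 active = GFP response versus DMSO above a set limit, roughly screen mean plus 3 SD, cut at about 180% in these data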;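 note: median GFP fluorescence of the barcode-gated MEP2-GFP cells per well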
LAP4 TOR yeast = yeast TOR pathway LAP4-GFP modulation | S. cerevisiae LAP4-GFP multiplex, flow cytometry GFP, 3 h; median GFP as percent of DMSO wells | GFP response vs DMSO, % at 10 µM | 320,000 tested, 0.34% active | AID 2023;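 active = GFP response vs DMSO above a set limit, about the screen mean plus 3 SD, cut at about 150% in these data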
CIT2-GFP yeast = yeast TOR pathway CIT2-GFP modulation | S. cerevisiae CIT2-GFP strain, flow cytometry, 3 h; 100 means same as DMSO wells | GFP response vs DMSO, % at 10 µM | 320,000 tested, 0.065% active;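 active = GFP response relative to DMSO above a set limit, near the screen mean plus 3 SD, cut at about 150% in these data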;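 note: ratio of well median GFP fluorescence to mean of DMSO wells on the plate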
AGP1 TOR yeast = alters AGP1-GFP fluorescence in TOR pathway yeast screen | AID 2066 | GFP response vs DMSO, % at 10 µM | S. cerevisiae AGP1-GFP multiplex flow cytometry, 3 h; GFP as percent of DMSO wells | 320,000 tested, 0.02% active;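 active = GFP response relative to DMSO above a set limit, near screen average plus 3 SD, cut at about 150% in these data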;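 note: median GFP channel fluorescence of the gated AGP1 strain per well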
LAP4 cherry2 = second confirmation of modulators of TOR reporter LAP4-GFP in yeast; shares compounds with LAP4 TOR yeast; S. cerevisiae LAP4-GFP strain, flow cytometry GFP, 3 h; GFP response vs DMSO, % at 10 µM; 590 tested, 20% active; AID 2621;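 active = GFP signal as percent of the solvent control above about 150%, meaning raised reporter expression, limit read from the data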;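 note: ratio of well median GFP fluorescence to plate DMSO mean so 100% = DMSO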
MEP2 cherry2 = yeast MEP2-GFP modulation, second cherry pick. shares compounds with LAP4 TOR yeast. GFP response vs DMSO, % at 10 µM. 590 tested, 10% active. S. cerevisiae MEP2-GFP strain, flow cytometry GFP, 3 h;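 active = GFP signal above 150% of the solvent control wells, that is a rise of more than half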;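 note: median channel GFP fluorescence of all gated yeast cells per well; ratio of median GFP to plate DMSO average so 100% = DMSO level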
RPL19A GFP CP2 = yeast RPL19A-GFP TOR reporter modulation, second cherry pick. shares compounds with LAP4 TOR yeast. S. cerevisiae RPL19A-GFP strain, flow cytometry GFP, 3 h; hits give low values; 100% means same as DMSO wells. GFP response vs DMSO, % at 10 µM. 590 tested, 3% active;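 active = under 65% GFP response relative to DMSO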;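 note: median GFP channel fluorescence per well over the all cells gate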
CIT2-GFP pick2 = yeast CIT2-GFP TOR reporter modulation, second cherry pick | shares compounds with LAP4 TOR yeast | S. cerevisiae CIT2-GFP strain, flow cytometry GFP, 3 h; DMSO control wells read 100% | GFP response vs DMSO, % at 10 µM | 590 tested, 8% active;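 active = GFP response vs DMSO above about 150%, limit read from the data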;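 note: median green fluorescence per well over all gated yeast cells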
AGP1-GFP pick2 = reconfirmed modulator of AGP1-GFP TOR reporter in yeast | S. cerevisiae AGP1-GFP strain, flow cytometry GFP, 3 h | percent response vs DMSO, % at 10 µM | shares compounds with LAP4 TOR yeast | 590 tested, under 10 active;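 active = over 150 percent of DMSO response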;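 note: median GFP channel fluorescence over all cells without mother daughter split; sample median GFP divided by mean DMSO control so 100% equals DMSO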
Yeast autofluor = yeast s288c autofluorescence artifact, counter-screen; S. cerevisiae s288c, 520 nm autofluorescence, flow cytometry, 3 h; hits give high values; zero means same as solvent-only cells; 610 tested, under 10 active; fluorescence change (kMESF span) at 33 µM; shares compounds with LAP4 TOR yeast;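 active = fluorescence span over the dose series, or activity score, above about 33, limit read from the data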
s288c autofl DR = TOR screen hit shows autofluorescence in yeast s288c; shares compounds with LAP4 TOR yeast; S. cerevisiae s288c parental, compound autofluorescence, flow cytometry, 3 h; fluorescence change (span) at 33 µM; 110 tested, under 10 active; AID 488829;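 active = fluorescence change span, or the activity score built from it, above 25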
TORC1 bypass = compounds blocking wildtype yeast growth but not TORC1 bypass cells; shares compounds with LAP4 TOR yeast; S. cerevisiae BY4741 spot growth rating, 48-72 h; hits give low values; growth rating (0-3) at 30 µM; 120 tested, under 10 active;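 active = growth rating at most 1 for wild type yeast while the TORC1 bypass strain still grows fully, rated 3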
Numbers without * were called inactive; / = not tested or not shown. In the library only some 0.89% were active in any assay of this set; here they are far more common.

SMILES	RPL19A-GFP yeast	MEP2-GFP yeast	LAP4 TOR yeast	CIT2-GFP yeast	AGP1 TOR yeast	LAP4 cherry2	MEP2 cherry2	RPL19A GFP CP2	CIT2-GFP pick2	AGP1-GFP pick2	Yeast autofluor	others
NC(=O)COc1ccc(C(=O)/C=C2/C(=O)Nc3ccccc32)cc1	93.8	90.9	103.3	108.5	104.7	/	/	/	/	/	0.91
CCOC(=O)CC(=O)Nc1ccc(C)cc1	99.5	102.6	93.1	103.1	95.9	99.0	101.5	99.4	99.5	100.1	/
N#Cc1ccc(/C=C/C(=O)c2cccnc2)cc1	94.2	86.6	105.1	95.6	89.8	/	/	/	/	/	/
COc1ccc(N/N=C(\C#N)C(N)=O)cc1	92.0	123.3	165.3*	147.5	110.2	/	/	/	/	/	7.85
COc1ccc(/C=C2/C(=O)ON=C2c2ccccc2)cc1OC	89.5	86.7	171.0*	83.2	80.1	/	/	/	/	/	0.5
COc1ccc(CC2(CO)CCN(S(=O)(=O)c3c(C)nn(C)c3C)CC2)cc1	103.9	96.0	86.6	100.8	100.2	/	/	/	/	/	/
Cc1ccc2c(c1)N(CCCC(=O)Nc1cccc(C(F)(F)F)c1)C(=O)CO2	60.2	111.2	86.4	97.7	14.8	102.2	110.0	98.7	100.1	97.8	/
CCOc1cc(C=C2C(=O)c3ccccc3C2=O)ccc1OCC(=O)Nc1ccc(C)cc1	104.5	109.3	109.5	104.9	108.5	96.2	99.8	101.9	100.7	99.6	-0.2
COc1cccc(CNc2ccc3[nH]c(=O)[nH]c3c2)c1OCc1ccccc1	101.9	101.0	94.3	107.9	103.7	/	/	/	/	/	/
CCN(CC)c1ccc(/C=C2/C(=O)c3ccc(C(=O)O)cc3C2=O)cc1	134.1	364.9*	298.4*	231.2*	123.9	284.6*	377.3*	119.2	250.3*	109.8	20.9
O=C1OCCC1Sc1nnc(-c2ccc(Br)cc2)o1 (stereo not given)	64.8	173.9	98.1	104.8	26.2	99.2	99.6	100.0	109.9	97.2	/
CCOc1ccc(N(CC(=O)N2CCCCC2)S(=O)(=O)c2ccc(Cl)cc2)cc1	102.3	104.6	105.2	102.1	105.1	/	/	/	/	/	/
NCCCn1c(C(=O)c2ccc(Cl)cc2)c2ccc([N+](=O)[O-])cc2[n+]1[O-]	105.2	111.7	113.2	99.8	96.3	/	/	/	/	/	/
Cc1[nH]c(-c2ccccn2)nc(=S)c1Cl	94.2	92.6	266.9*	86.1	85.1	/	/	/	/	/	0.4
COc1cccc(-c2onc3ccc(C(C)=O)cc23)c1	102.0	99.4	103.2	102.6	84.6	/	/	/	/	/	/
COc1ccccc1C(=O)Nc1ccc(Br)cc1C	81.5	102.0	187.8*	83.4	106.6	103.8	104.8	98.3	96.1	95.8	/
CC(C)(C)c1ccc(O)c(O)c1	96.1	92.4	106.5	86.3	96.4	/	/	/	/	/	/
Cc1ccc(S(=O)(=O)c2ncccc2[N+](=O)[O-])cc1	88.5	103.7	199.4*	98.8	101.1	/	/	/	/	/	0.3	s288c autofl DR=0.16;TORC1 bypass=3
Cc1cc(-c2cc(C(=O)NCc3ccccc3)on2)nc(NC2CCCC2)n1	91.9	92.6	102.7	80.9	91.8	101.0	106.5	99.4	104.0	96.4	/
CNC(CC(=O)c1ccc([N+](=O)[O-])cc1)C(Cl)(Cl)Cl (stereo not given)	79.5	82.2	194.8*	81.4	86.3	179.8*	188.0*	89.3	143.6	81.9	2
O=C(OCC(=O)N1CCN(C(=O)c2ccco2)CC1)c1cc(-c2ccc(F)cc2)nc2ccccc12	71.5	104.0	186.8*	105.1	129.0	148.1	201.3*	71.9	133.4	120.0	-0.1	s288c autofl DR=0.29;TORC1 bypass=3
Oc1ccc(N=Nc2ccccc2)o1	111.5	96.8	164.8*	111.6	95.7	/	/	/	/	/	0.41
Cc1cc2nc(N)sc2cc1C	102.4	102.4	111.0	118.9	108.5	/	/	/	/	/	/
O=C1ON=C(c2ccccc2)/C1=C/c1ccco1	91.2	97.7	169.0*	72.8	79.8	/	/	/	/	/	1.92	s288c autofl DR=0.73;TORC1 bypass=3
COc1ccc2[nH]c(C(=O)Nc3ncc(C)cc3Br)cc2c1	91.8	98.4	111.3	94.8	95.1	/	/	/	/	/	/
SMILES	RPL19A-GFP yeast	MEP2-GFP yeast	LAP4 TOR yeast	CIT2-GFP yeast	AGP1 TOR yeast	LAP4 cherry2	MEP2 cherry2	RPL19A GFP CP2	CIT2-GFP pick2	AGP1-GFP pick2	Yeast autofluor	others
O=C(Nc1ccccc1)C(Cl)C(=O)c1ccccc1 (stereo not given)	101.2	97.2	129.6	92.5	86.5	120.2	113.5	105.3	125.2	106.8	/
Cc1cc(N=Nc2ccccc2C(=O)O)c(C)c(C)c1O	96.9	131.6	123.2	150.5*	94.4	/	/	/	/	/	/
CCCC(=O)Nc1ccc(NC(=O)c2ccccc2F)cn1	96.1	98.8	102.3	92.6	95.1	/	/	/	/	/	/
Nc1nc(Nc2cccc(Cl)c2)nc(Nc2cccc(F)c2)c1[N+](=O)[O-]	/	/	/	/	/	/	/	/	/	/	/	s288c autofl DR=0.16;TORC1 bypass=3
O=C1Nc2ccc(Br)cc2/C1=C/C(=O)c1ccc2c(c1)OCO2	94.1	85.6	131.2	92.1	98.9	/	/	/	/	/	-0.4
COc1ccc(C2CC(c3ccccc3)=NN2c2ccc(S(N)(=O)=O)cc2)cc1OC (stereo not given)	96.8	99.8	95.5	98.0	94.5	/	/	/	/	/	/
Cc1cc(-c2csc(NC(=O)c3ccc(=O)[nH]c3)n2)c(C)n1Cc1ccco1	91.2	86.7	152.1*	90.1	105.6	99.2	110.0	100.8	96.0	103.2	/
O=C(CSc1ccccn1)Nc1ccc2c(c1)CCC2	99.8	93.2	119.0	92.8	99.7	/	/	/	/	/	/
Oc1c(I)cc(Cl)c2cccnc12	85.4	111.6	286.0*	78.4	81.4	226.0*	216.3*	76.9	176.4*	106.1	2.12	s288c autofl DR=2.93;TORC1 bypass=0
CC1CCN(C(=O)CSc2nc3ccccc3c(=O)n2Cc2ccc3c(c2)OCO3)CC1	104.0	101.8	110.4	105.0	107.3	/	/	/	/	/	/
